Molecules are shown by their SMILES. For some of these results: Measured potencies and affinities stand elsewhere.

Holding throughout (parameters): scale not given: direction of the effect not stated beside the values
For test [1], the target named is Protein translocase subunit SecA (Escherichia coli (strain K12)) (UniProt P10408). The experiment in a line: Assay to Identify E. coli SecA ATPase Inhibitors. Format: functional. The following applies: 30 µM.
Test [2] addresses T1, Ubiquitin-activating enzyme e1, putative (Leishmania donovani (strain BPK282A1)) (UniProt E9BSI1).
T1 sequence (whole entry): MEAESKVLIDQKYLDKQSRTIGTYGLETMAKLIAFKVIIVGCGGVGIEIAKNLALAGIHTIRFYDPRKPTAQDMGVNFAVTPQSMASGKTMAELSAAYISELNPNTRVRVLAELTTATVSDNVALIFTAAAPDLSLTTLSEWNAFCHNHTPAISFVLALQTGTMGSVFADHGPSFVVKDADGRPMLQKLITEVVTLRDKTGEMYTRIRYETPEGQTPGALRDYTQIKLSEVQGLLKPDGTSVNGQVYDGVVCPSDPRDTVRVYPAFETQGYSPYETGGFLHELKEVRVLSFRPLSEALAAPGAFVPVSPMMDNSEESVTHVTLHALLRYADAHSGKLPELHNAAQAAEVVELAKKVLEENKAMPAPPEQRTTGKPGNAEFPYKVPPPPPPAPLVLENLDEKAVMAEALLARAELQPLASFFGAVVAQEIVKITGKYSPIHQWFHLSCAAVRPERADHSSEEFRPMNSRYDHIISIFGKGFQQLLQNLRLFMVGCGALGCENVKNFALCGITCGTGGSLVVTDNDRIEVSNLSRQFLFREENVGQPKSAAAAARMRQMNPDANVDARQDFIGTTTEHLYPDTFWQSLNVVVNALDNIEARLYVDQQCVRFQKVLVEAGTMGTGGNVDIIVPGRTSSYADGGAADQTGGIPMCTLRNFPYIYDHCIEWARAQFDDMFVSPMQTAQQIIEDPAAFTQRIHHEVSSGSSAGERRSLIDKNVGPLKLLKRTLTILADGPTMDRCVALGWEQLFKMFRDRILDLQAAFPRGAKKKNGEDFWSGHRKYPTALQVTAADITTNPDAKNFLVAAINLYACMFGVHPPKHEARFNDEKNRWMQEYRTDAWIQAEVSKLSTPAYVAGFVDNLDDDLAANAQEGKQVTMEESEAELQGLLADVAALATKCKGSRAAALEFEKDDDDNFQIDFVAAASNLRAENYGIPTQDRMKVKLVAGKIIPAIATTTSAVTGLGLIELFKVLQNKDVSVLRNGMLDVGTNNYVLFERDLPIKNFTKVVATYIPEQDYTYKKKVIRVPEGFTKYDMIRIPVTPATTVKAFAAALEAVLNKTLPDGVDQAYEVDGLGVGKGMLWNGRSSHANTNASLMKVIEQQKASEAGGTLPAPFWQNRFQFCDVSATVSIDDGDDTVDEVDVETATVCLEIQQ
Put plainly: Leishmania donovani Ubiquitin Activating Enzyme (LdE1). It counts as functional. The following applies: 30 µM.

Test [3] addresses T2, Aspartate--tRNA(Asp/Asn) ligase (Mycobacterium tuberculosis (strain ATCC 25618 / H37Rv)) (UniProt P9WFW3).
T2 sequence (whole entry): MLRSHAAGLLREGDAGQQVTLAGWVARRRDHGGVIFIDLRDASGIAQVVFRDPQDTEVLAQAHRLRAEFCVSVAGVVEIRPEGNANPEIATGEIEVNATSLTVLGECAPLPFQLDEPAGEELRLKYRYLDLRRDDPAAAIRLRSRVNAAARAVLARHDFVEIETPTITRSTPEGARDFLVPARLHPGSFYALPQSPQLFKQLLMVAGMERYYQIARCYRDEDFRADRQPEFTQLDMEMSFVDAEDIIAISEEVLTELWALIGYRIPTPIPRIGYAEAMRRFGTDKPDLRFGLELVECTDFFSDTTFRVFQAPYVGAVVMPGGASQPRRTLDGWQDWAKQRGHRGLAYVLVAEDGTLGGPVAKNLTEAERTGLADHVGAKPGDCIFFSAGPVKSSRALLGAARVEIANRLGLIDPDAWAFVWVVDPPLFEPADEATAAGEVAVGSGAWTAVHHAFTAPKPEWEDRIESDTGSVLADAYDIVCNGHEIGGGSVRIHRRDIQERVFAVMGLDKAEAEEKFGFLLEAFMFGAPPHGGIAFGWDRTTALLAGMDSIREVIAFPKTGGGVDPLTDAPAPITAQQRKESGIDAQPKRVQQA
The experiment in a line: Assay for Asp RNA synthetase-1 from Mycobacterium tuberculosis. Format: functional. The following applies: 30 µM.

The target in test [4] is AMP-activated protein kinase, AMPK (Homo sapiens) (UniProt P54646+O43741+P54619+Q9UGJ0+Q9Y478+Q13131+Q9UGI9). The experiment in a line: AMP-dependent Kinase enzyme assay. An in vitro enzyme assay that detects ADP turnover that is directly proportional to AMPK activity. This uses naive AMPK that is activated during the assay with MK-8722. It counts as functional. The following applies: 30 µM.

The target in test [5] is Sialic acid-binding Ig-like lectin 9 (Homo sapiens) (UniProt Q9Y336). Put plainly: Hs-Siglec9 ALPHAscreen SOP 20170721. The following applies: 10 µM. (In general: Bead proximity is the source of the signal in Alpha formats.)
Test [6] relates to Trypanosoma cruzi. The experiment in a line: Trypanosoma cruzi phosphomannomutase and mannose-1-phosphate guanylyltransferase assay. Format: functional. The following applies: 10 µM.
In test [7] the target is T3, Arginase-2, mitochondrial (Homo sapiens) (UniProt P78540).
T3 sequence (whole entry): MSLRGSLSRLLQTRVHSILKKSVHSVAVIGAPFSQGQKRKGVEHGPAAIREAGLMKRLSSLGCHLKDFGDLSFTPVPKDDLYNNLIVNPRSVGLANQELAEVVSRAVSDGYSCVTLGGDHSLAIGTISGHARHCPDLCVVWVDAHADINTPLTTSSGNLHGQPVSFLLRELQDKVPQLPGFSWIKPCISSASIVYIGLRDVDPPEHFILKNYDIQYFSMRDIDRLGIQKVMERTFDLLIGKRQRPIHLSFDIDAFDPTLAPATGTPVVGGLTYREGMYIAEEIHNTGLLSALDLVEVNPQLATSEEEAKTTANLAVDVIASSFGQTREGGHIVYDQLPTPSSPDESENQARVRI
Put plainly: in vitro enzyme assay to detect the production of urea directly proportional to the activity of Arginase II. Further: in the data most compounds retested in dose-response had high values. It counts as functional. The following applies: 33.3 µM.

The target in test [8] is T4, Proteasome subunit beta (Trypanosoma cruzi) (UniProt O96673).
T4 sequence (whole entry): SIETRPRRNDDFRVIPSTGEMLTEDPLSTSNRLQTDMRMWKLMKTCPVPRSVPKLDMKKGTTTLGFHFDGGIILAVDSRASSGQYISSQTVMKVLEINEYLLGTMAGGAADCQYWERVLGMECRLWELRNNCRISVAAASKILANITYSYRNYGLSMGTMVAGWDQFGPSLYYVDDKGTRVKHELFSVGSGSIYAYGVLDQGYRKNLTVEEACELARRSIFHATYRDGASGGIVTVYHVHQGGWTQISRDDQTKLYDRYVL
Put plainly: Trypanosoma cruzi proteasome chymotrypsin-like activity (TcProtChymo) assay. Further: in the data most compounds retested in dose-response had high values. Format: functional. The following applies: 9.37 µM.

The species entered for test [9] is Homo sapiens. The experiment in a line: To identify inhibition of the IFN signalling (Jak-Stat) pathway via expression of an eGFP reporter gene under the control of an IFN-stimulated response element (ISRE) containing MxA promoter. The following applies: 30 µM. It counts as functional.
Test [10] deals with Shiga toxin 2 (Escherichia coli O157:H7) (UniProt P09385+P09386). Put plainly: E. coli 0.157:H7 Shiga Toxin SOP - stx2 screening assay. Format: functional. The following applies: 30 µM.
Test [11] concerns the target T5, Tyrosyl-tRNA synthetase, putative (Trypanosoma cruzi (strain CL Brener)) (UniProt Q4DSP6).
T5 sequence (whole entry): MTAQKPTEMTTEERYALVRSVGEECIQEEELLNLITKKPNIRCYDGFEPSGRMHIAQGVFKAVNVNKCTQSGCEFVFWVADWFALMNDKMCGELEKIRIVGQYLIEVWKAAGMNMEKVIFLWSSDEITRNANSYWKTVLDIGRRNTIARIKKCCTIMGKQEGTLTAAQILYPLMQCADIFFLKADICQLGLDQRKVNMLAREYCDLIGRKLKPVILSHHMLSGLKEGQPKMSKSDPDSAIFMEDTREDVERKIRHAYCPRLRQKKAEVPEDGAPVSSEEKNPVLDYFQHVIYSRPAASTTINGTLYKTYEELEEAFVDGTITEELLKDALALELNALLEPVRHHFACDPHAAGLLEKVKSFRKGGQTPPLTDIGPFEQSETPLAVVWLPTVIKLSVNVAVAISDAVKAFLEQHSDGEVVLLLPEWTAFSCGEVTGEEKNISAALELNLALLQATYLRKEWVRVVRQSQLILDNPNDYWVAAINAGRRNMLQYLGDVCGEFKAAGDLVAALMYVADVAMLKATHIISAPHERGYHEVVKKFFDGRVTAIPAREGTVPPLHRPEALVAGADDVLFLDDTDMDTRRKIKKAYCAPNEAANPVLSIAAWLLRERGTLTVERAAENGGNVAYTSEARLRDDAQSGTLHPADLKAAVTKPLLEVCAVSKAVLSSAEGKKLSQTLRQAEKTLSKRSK
The experiment in a line: Trypanosoma cruzi tyrosyl tRNA synthetase (TcYRS) _High Tyrosine SOP. Further: in the data most compounds retested in dose-response had high values. Format: functional. The following applies: 30 µM.

Test [12] concerns the target T5, Tyrosyl-tRNA synthetase, putative (Trypanosoma cruzi (strain CL Brener)). The experiment in a line: Trypanosoma cruzi tyrosyl tRNA synthetase (TcYRS) SOP. Format: functional. The following applies: 30 µM.
In test [13] the target is Chromo domain-containing protein 1 (Saccharomyces cerevisiae (strain ATCC 204508 / S288c) (Baker's yeast)) (UniProt P32657). Put plainly: ScCHD-1 Enzyme Inhibition Assay. Further: in the data most compounds retested in dose-response had high values. It counts as functional. The following applies: 30 µM.
Sequence of Chromo domain-containing protein 1 (Saccharomyces cerevisiae (strain ATCC 204508 / S288c) (Baker's yeast)) (P32657 whole entry, the tested form may be a part): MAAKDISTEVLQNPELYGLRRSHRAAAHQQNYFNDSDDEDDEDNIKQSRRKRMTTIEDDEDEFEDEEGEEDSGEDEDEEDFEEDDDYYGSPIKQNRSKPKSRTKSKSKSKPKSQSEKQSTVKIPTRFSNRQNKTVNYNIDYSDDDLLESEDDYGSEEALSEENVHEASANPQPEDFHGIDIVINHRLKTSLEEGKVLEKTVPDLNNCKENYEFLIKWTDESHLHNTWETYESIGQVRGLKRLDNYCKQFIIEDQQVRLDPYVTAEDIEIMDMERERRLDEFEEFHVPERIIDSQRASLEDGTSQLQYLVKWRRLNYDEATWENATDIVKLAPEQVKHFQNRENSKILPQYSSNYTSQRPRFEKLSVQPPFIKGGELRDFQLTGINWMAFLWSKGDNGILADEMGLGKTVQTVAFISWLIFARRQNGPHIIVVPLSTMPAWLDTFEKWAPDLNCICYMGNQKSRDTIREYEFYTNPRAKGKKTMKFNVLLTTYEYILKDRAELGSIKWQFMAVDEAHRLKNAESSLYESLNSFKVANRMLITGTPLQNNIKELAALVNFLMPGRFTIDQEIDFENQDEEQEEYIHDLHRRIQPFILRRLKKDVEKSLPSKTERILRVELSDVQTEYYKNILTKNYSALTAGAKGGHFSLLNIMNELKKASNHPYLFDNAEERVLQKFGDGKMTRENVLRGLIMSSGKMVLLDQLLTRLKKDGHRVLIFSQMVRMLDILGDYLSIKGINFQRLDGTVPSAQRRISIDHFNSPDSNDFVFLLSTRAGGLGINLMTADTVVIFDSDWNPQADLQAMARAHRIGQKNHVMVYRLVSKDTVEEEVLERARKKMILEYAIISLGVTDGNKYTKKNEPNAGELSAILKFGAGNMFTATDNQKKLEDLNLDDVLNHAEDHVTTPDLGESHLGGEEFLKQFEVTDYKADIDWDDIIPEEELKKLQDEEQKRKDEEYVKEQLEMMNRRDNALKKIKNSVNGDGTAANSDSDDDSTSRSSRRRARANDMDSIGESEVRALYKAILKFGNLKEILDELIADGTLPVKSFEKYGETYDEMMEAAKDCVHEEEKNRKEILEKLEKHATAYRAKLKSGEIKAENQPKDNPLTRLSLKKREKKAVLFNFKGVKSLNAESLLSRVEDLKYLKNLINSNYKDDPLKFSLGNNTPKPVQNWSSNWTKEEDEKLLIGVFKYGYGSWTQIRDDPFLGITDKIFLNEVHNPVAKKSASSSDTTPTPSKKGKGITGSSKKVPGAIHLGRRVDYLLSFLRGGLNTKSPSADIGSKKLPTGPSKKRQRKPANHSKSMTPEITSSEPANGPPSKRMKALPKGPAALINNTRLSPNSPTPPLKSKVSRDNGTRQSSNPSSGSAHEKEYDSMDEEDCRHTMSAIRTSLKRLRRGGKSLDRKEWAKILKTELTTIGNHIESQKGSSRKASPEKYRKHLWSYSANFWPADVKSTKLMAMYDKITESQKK

Sequence of Sialic acid-binding Ig-like lectin 9 (Homo sapiens) (Q9Y336 whole entry): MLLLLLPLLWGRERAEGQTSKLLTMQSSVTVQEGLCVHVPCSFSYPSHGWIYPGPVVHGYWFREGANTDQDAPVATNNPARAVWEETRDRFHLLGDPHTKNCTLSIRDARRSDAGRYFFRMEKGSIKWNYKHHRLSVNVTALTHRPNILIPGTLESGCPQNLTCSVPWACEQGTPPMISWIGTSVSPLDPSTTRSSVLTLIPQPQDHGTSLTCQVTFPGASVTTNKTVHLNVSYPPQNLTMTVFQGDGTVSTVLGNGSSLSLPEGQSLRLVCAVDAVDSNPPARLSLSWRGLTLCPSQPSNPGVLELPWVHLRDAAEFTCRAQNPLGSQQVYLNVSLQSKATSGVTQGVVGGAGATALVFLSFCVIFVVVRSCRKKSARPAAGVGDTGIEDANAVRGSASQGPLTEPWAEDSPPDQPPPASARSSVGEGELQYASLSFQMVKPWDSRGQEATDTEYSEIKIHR
Sequence of Protein translocase subunit SecA (Escherichia coli (strain K12)) (P10408 whole entry): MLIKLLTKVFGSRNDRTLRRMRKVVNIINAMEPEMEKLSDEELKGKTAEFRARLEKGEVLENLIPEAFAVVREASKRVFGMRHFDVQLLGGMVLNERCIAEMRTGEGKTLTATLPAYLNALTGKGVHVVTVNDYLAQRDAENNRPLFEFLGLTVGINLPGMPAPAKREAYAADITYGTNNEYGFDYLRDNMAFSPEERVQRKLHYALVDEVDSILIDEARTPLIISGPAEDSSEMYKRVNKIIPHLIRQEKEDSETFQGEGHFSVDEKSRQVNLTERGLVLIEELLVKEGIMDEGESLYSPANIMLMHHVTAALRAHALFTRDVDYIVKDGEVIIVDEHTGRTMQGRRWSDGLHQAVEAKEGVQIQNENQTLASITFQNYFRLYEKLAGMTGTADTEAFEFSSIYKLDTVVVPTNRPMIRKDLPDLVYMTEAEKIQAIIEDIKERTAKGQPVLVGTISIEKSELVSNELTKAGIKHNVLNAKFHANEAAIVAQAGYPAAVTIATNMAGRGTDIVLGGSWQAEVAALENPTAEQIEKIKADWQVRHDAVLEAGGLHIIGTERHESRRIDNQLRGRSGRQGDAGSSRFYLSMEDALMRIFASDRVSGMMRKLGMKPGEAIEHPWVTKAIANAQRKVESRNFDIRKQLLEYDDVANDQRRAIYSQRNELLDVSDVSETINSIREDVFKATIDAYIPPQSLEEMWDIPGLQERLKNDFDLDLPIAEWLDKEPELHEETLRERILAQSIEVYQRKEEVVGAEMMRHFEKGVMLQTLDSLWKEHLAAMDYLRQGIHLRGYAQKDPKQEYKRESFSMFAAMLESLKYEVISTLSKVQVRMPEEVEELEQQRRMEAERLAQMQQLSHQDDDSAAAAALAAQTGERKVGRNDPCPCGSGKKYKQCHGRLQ

As to `c1cnc(NC[C@@H]2CCC[C@@H]3CN(Cc4cc[nH]n4)C[C@@H]32)nc1`, the Percent Effect is -1.01% in test [1]; 10.8% in [2]; -0.521% in test [3]; -5.7% in test [4]; -5.33% in test [5]; 5.66% in test [6]. The Percent Effect is 4.17% in [7]; 7.69% in test [8]; 6.51% in test [9]; -15% in test [10]; 10.9% in [11]; 15.8% in test [12]. Moreover, the Percent Effect in test [13] is -6.02%.

Consider `COC[C@]12COC[C@H]1CN(Cc1cccnc1OC)C2`, for which the Percent Effect in test [1] is -3.99%; in test [2], 9.33%; in [3] it was -1.36%; in test [4], 1.98%; in [5] it was 1.86%; in test [6], -4.32%. In addition, the Percent Effect is -8.63% in test [7]; 18.7% in test [8]; -3.88% in test [9]; -17.2% in test [10]; 7.41% in test [11]; 5.13% in test [12]. The Percent Effect in [13] is -3.25%.

With `Cc1nnc([C@H]2CC[C@@H]3[C@@H](CCN3Cc3c(C)noc3C)O2)o1`, the Percent Effect in test [1] is -0.00919%; in test [2] it was 8%; in [3], 2.12%; in test [4] it was 3.84%; in test [5], -0.659%; in test [6], -5.79%. For the same molecule, the Percent Effect in test [7] was -54.3%; in [8] it was 11.4%; in test [9], -18.2%; in test [10] it was -1.17%; in test [11], 6.25%; in test [12], 22.5%. Also, in test [13], the Percent Effect was -6.76%.

Turning to `c1cncc(CO[C@H]2CO[C@@]3(CCN(Cc4ccoc4)C3)C2)c1`, the Percent Effect was -2.55% in test [1]; -1.33% in test [2]; -2.79% in test [3]; 7.6% in [4]; 8.75% in test [5]; -4.32% in [6]. Also, the Percent Effect in [7] was -6.16%; in test [8], 12.6%; in test [9], 2.27%; in [10], -19.8%; in test [11], 2.12%; in test [12], -2.56%. Besides, the Percent Effect in test [13] was determined as 1.04%.

The values are drawn from ChEMBL document CHEMBL3988442, “University of Dundee, Small-Polar-MMV Screening Library” (2021).
